Common to all, as to assay type: functional
Assay [1] deals with Solute carrier family 2, facilitated glucose transporter member 1 (Homo sapiens) (UniProt P11166). As to the kind of experiment: ST_JUDE_LEISH: Cytotoxicity at 2uM final concentration against transgenic Leishmania Mexicana promastigotes LmGLUT1 that are glucose transport deficient and complemented with the human glucose transporter GLUT1. Activity is measured by DNA content using SYBR green in vitro.

For assay [2], the target named is Hexose transporter 1 (Plasmodium falciparum) (UniProt O97467). Put plainly: ST_JUDE_LEISH: Cytotoxicity at 2uM final concentration against transgenic Leishmania Mexicana promastigotes LmPfHT that are glucose transport deficient and complemented with the Plasmodium falciparum hexose transporter. Activity is measured by DNA content using SYBR green in vitro.
Assay [3] has as its target Glucose transporter (Leishmania mexicana) (UniProt O61059). As to the kind of experiment: ST_JUDE_LEISH: Cytotoxicity at 2uM final concentration against transgenic Leishmania Mexicana promastigotes LmGT2 that are glucose transport deficient and complemented with the L. Mexicana glucose transporter 2. Activity is measured by DNA content using SYBR green in vitro.

Among the data in ChEMBL document CHEMBL3433997, “St. Jude Leishmania screening dataset” (2016) are inhibition values, retold here.

Usually inhibition stands for the relative decrease from the control value, in per cent.

Solute carrier family 2, facilitated glucose transporter member 1 (Homo sapiens), sequence (P11166 whole entry): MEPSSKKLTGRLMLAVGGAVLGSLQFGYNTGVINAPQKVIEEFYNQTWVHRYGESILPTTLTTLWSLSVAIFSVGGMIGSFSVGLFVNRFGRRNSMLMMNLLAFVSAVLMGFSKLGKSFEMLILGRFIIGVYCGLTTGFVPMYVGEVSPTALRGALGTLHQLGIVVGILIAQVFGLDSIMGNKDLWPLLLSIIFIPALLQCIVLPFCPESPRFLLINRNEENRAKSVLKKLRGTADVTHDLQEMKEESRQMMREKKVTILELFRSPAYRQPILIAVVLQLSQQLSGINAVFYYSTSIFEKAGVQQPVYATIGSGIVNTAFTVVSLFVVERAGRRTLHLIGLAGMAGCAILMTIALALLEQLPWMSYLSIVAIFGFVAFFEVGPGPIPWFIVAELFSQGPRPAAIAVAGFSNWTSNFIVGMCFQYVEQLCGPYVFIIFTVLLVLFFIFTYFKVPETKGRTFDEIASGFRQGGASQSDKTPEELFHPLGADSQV

Turning to `NC(=O)c1cnc2ccc(-c3cncs3)cc2c1Nc1ccc(F)c(Cl)c1`, the inhibition in assay [1] was 1.94%; in assay [2], 2.75%; in assay [3], 1.95%.

`NC1=Nc2ccc(Cl)cc2C1(O)c1ccccc1` (stereo not drawn): the inhibition in assay [1] came to 1.25%; in assay [2], 1.33%; in assay [3] it was 0.97%.

As to `Fc1ccc2[nH]c(-c3cccc(-c4ccc(CNCc5ccccc5)cc4)c3)nc2c1`, the inhibition was 7.37% in assay [1], 9.95% in assay [2] and 4.2% in assay [3].

In the case of `CS(=O)(=O)CCCNCc1ccc(-c2cc3c(Nc4ccc(OCc5ccccc5)cc4)ncnc3cn2)o1`, the inhibition worked out at 2.89% in assay [1], 2.8% in assay [2] and 2.01% in assay [3].

As to `Cc1c(Cl)cccc1S(=O)(=O)Nc1cccc(CCN2CCC(N3CCCCC3)CC2)c1`, the values for the inhibition in assay [1], in assay [2] and in assay [3] were 2.7%, 4.32% and 2.25%, respectively.

As to `O=c1ccc2ncc(Cl)c3c2n1CC3CN1CCC(NCc2cc3c(cn2)OCCO3)CC1` (stereo not drawn), the figures for the inhibition in assay [1], in assay [2] and in assay [3] were 8.8%, 14.5% and 5.05%, respectively.

With `COc1cc(-c2nc(-c3ccncc3)c(-c3ccc4c(c3)CCC4=NO)[nH]2)ccc1OCCN1CCN(C)CC1`, the inhibition in assay [1] turned out to be 6.6%; in assay [2] it was 6.49%; in assay [3], 5.31%.

Take `COc1cccc2cc(C(=O)N[C@@H](CC(C)C)C(=O)N[C@H](/C=N/NC(=O)c3ccccc3)Cc3c[nH]cn3)oc12`: the results for the inhibition in assay [1], in assay [2] and in assay [3] were 2.75%, 0.99% and 3.92%, respectively.

As to `CCOc1ccccc1CNc1nccc(NCc2ccccc2OC)n1`, the inhibition in assay [1] stood at 2.53%; in assay [2], 4.16%; in assay [3], 2.05%.

Regarding `COc1cc2nc(N3CCC(CNC(=O)c4ccc(-c5ccc(C(=O)N(C)C)cc5O)cc4)CC3)nc(N)c2cc1OC`, the inhibition in assay [1] was 0.58%; in assay [2] it was 1.14%; in assay [3] it was -1.24%.

With `Cc1cc(C(=O)Nc2ccc(C)c(-c3nc(N(C(=O)c4ccc(F)c(C)c4)C4CCNCC4)nc4c3ccc(=O)n4-c3c(F)cccc3F)c2)ccc1F`, the figures for the inhibition in assay [1], in assay [2] and in assay [3] were 1.66%, 0.07% and 0.59%, respectively.
